In PubChem BioAssay AID1159580 (chemical genetic matrix, 2015):
Where “and” joins values, the source holds several entries; their conditions need not be identical. Equal values may be shown once. The whole screen tested about 5,500 compounds, of which about 2,000 (36%) were called active. Inconclusive results (about 18%) are left out. Rule as the data show it: active = normalized growth mostly below about 0.91 (no sharp cut-off); inconclusive = no clear call, values can overlap the other calls; inactive = mostly above about 0.92. Some of the results follow.

Experiment: chemical genetic growth profiling, strain panel (AID 1159580);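 also: tested at 20 µM; growth read once vehicle control cultures reached saturation at 30 °C; 1 = growth at the plate median or of vehicle wells; lower values mean less growth of the strain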
Settings: S. cerevisiae deletion strains, growth OD

Measured: normalized growth

C[C@H]1C(=O)O[C@@H]2CCN3CC=C(COC(=O)[C@](C)(O)[C@]1(C)O)[C@H]23
inactive: locus YAL021C, strain ccr4, stronger effect = lower value 1 | locus YAL026C, strain drs2, stronger effect = lower value 0.991 | locus YAL030W, strain snc1, stronger effect = lower value 0.989 | locus YBL061C, strain skt5, stronger effect = lower value 0.995 | locus YBR009C, strain hhf1, stronger effect = lower value 0.993 | locus YBR021W, strain FUR4, stronger effect = lower value 0.978 | locus YBR023C, strain chs3, stronger effect = lower value 0.995 | locus YBR171W, strain sec66, stronger effect = lower value 0.987 | locus YBR229C, strain ROT2, stronger effect = lower value 0.989 | locus YBR231C, strain swc5, stronger effect = lower value 0.984 | locus YBR279W, strain paf1, stronger effect = lower value 0.99 | locus YCL011C, strain gbp2, stronger effect = lower value 0.997 | locus YCL016C, strain dcc1, stronger effect = lower value 0.999 | locus YCL029C, strain bik1, stronger effect = lower value 0.99 | locus YCL069W, strain vba3, stronger effect = lower value 0.995 | locus YCR088W, strain abp1, stronger effect = lower value 0.992 | locus YDL005C, strain med2, stronger effect = lower value 0.992 | locus YDL035C, strain GPR1, stronger effect = lower value 0.999 | locus YDL040C, strain nat1, stronger effect = lower value 0.991 | locus YDL074C, strain BRE1, stronger effect = lower value 1.02 | locus YDL101C, strain DUN1, stronger effect = lower value 0.99 | locus YDL134C, strain PPH21, stronger effect = lower value 0.968 | locus YDL185W, strain tfp1, stronger effect = lower value 0.984 | locus YDL192W, strain arf1, stronger effect = lower value 0.981 | locus YDR001C, strain nth1, stronger effect = lower value 0.99 | locus YDR069C, strain doa4, stronger effect = lower value 0.99 | locus YDR101C, strain arx1, stronger effect = lower value 0.994 | locus YDR137W, strain rgp1, stronger effect = lower value 0.972 | locus YDR159W, strain sac3, stronger effect = lower value 0.984 | locus YDR162C, strain NBP2, stronger effect = lower value 0.996 | locus YDR195W, strain ref2 0.945 | locus YDR297W, strain sur2, stronger effect = lower value 0.998 | locus YDR318W, strain mcm21, stronger effect = lower value 0.996 | locus YDR334W, strain swr1, stronger effect = lower value 0.995 | locus YDR335W, strain msn5, stronger effect = lower value 0.989 | locus YDR388W, stronger effect = lower value 0.997 | locus YDR392W, strain spt3, stronger effect = lower value 0.995 | locus YDR502C, strain sam2, stronger effect = lower value 0.99 | locus YEL003W, strain gim4, stronger effect = lower value 0.991 | locus YEL037C, strain rad23, stronger effect = lower value 0.996 | locus YEL061C, strain CIN8 (second series), stronger effect = lower value 0.99 | locus YEL061C, strain CIN8, stronger effect = lower value 0.995 | locus YER015W, strain faa2, stronger effect = lower value 0.998 | locus YER016W, strain bim1, stronger effect = lower value 0.989 | locus YER110C, stronger effect = lower value 0.986 | locus YER111C, strain swi4, stronger effect = lower value 0.969 | locus YER155C, strain BEM2 (second series), stronger effect = lower value 0.937 | locus YER155C, strain BEM2, stronger effect = lower value 0.988 | locus YER167W, strain BCK2, stronger effect = lower value 0.982 | locus YFR010W, strain ubp6, stronger effect = lower value 0.99 | locus YGL078C, strain dbp3, stronger effect = lower value 0.988 | locus YGL086W, strain mad1, stronger effect = lower value 1.01 | locus YGL167C, strain pmr1, stronger effect = lower value 0.994 | locus YGL173C, strain kem1, stronger effect = lower value 0.994 | locus YGL227W, strain vid30, stronger effect = lower value 0.982 | locus YGL240W, strain doc1, stronger effect = lower value 0.987 | locus YGL248W, strain PDE1, stronger effect = lower value 0.997 | locus YGL253W, strain hxk2, stronger effect = lower value 0.994 | locus YGR135W, strain pre9, stronger effect = lower value 0.987 | locus YGR229C, strain SMI1, stronger effect = lower value 1 | locus YGR252W, strain gcn5, stronger effect = lower value 0.98 | locus YHR013C, strain ard1, stronger effect = lower value 1 | locus YHR027C, strain rpn1, stronger effect = lower value 0.991 | locus YHR030C, strain SLT2, stronger effect = lower value 0.986 and 0.998 | locus YHR079C, strain IRE1 (second series), stronger effect = lower value 0.994 | locus YHR079C, strain IRE1, stronger effect = lower value 0.985 | locus YHR094C, strain hxt1, stronger effect = lower value 0.991 | locus YHR129C, strain ARP1, stronger effect = lower value 0.989 | locus YHR142W, strain chs7, stronger effect = lower value 1 | locus YHR200W, strain rpn10, stronger effect = lower value 0.991 | locus YIL066C, strain RNR3, stronger effect = lower value 0.992 | locus YIL073C, strain SPO22, stronger effect = lower value 0.969 | locus YIL125W, strain kgd1, stronger effect = lower value 0.995 | locus YIR030C, strain dcg1, stronger effect = lower value 0.99 | locus YJL092W, strain hpr5, stronger effect = lower value 0.97 | locus YJL095W, strain BCK1 (second series), stronger effect = lower value 0.984 | locus YJL095W, strain BCK1, stronger effect = lower value 1.02 and 1 | locus YJL115W, strain asf1, stronger effect = lower value 0.969 | locus YJL129C, strain trk1, stronger effect = lower value 0.968 | locus YJL134W, strain LCB3, stronger effect = lower value 0.994 | locus YJL154C, strain vps35, stronger effect = lower value 0.991 | locus YJL164C, strain tpk1, stronger effect = lower value 1.01 | locus YJL166W, strain qcr8, stronger effect = lower value 0.987 | locus YJL168C, strain set2, stronger effect = lower value 0.997 | locus YJL187C, strain SWE1 (second series), stronger effect = lower value 0.995 | locus YJL187C, strain SWE1, stronger effect = lower value 0.996 | locus YJR043C, strain POL32, stronger effect = lower value 1.01 | locus YJR066W, strain TOR1, stronger effect = lower value 0.944 | locus YKL009W, strain mrt4, stronger effect = lower value 0.983
